Assay results as given in PubChem BioAssay (NCI).
This is part of a sample that, as a whole, favours compounds with a hit. Of some 79,000 tested, about 15% had one in any assay. Calls of active or inactive are those of the source. Rule as the data show it: active = growth inhibition above about 70%; inactive = the rest.

Test: NCI Yeast Anticancer Drug Screen. Data for the sgs1 strain (AID 173);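 also: 0% = growth of vehicle-only control cultures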
Settings: S. cerevisiae sgs1 mutant, hits give high values
Description: Growth inhibition of yeast strains with defined genetic alterations is measured as a screen for potential anti-cancer activity. Selected strains with alterations in DNA damage repair or cell cycle control were exposed to compounds and growth inhibition was measured relative to vehicle treated controls. The strain used in this assay is sgs1

Measured: growth inhibition

CNc1ccc(Cc2c[nH]c3ccccc23)cc1
inactive: at 1.2 µM -30% | at 3.7 µM -30% | at 11.0 µM -31% | at 33.0 µM 11% | at 100.0 µM 28%

NNC(=S)Nc1cccc2ccccc12
inactive: at 1.2 µM -14% | at 3.7 µM -33% | at 11.0 µM -19% | at 33.0 µM -8% | at 100.0 µM 37%

Cc1cc(Cl)ccc1NC(=O)/C(Cl)=C1/Sc2ccccc2NC1=O
inactive: at 1.2 µM -1% | at 3.7 µM 2% | at 11.0 µM 4% | at 33.0 µM 7% | at 100.0 µM 31%

O/N=C/C1c2ccccc2-c2ccccc21
inactive: at 1.2 µM 0% | at 3.7 µM -2% | at 11.0 µM 0% | at 33.0 µM 44%
active: at 100.0 µM 88%

COC(=O)c1oc([N+](=O)[O-])c(Cl)c1Cl
inactive: at 3.7 µM 57%
active: at 1.2 µM 82% | at 11.0 µM 78% | at 33.0 µM 96% | at 100.0 µM 96%

S=P(N1CC1)(N1CC1)N1CC1
inactive: at 1.2 µM -2% | at 3.7 µM -4% | at 11.0 µM -2% | at 33.0 µM 3% | at 100.0 µM 20%

CCC(=O)N(c1ccccc1)C(C)CN1CCC(O)(c2cccc(C(F)(F)F)c2)CC1 (stereo not given)
active: at 100.0 µM 94%
inactive: at 1.2 µM 2% | at 3.7 µM 10% | at 11.0 µM 20% | at 33.0 µM 60%

Clc1nc(C(Cl)Cl)nc2sc3c(c12)CCCC3
active: at 100.0 µM 78%
inactive: at 1.2 µM 7% | at 3.7 µM 7% | at 11.0 µM 10% | at 33.0 µM 51%
